8 compounds from PubChem BioAssay (NCI) can be followed below.

Compounds without any hit were thinned out: in the full panel of roughly 83,000, 20% have a hit.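 Values shown are percent growth following 48 h exposure of cells in 96-well plates to a single concentration of compound; below 10 was considered active.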 Unmarked numbers belong to inactive results. Active and inactive are the calls of the source.

Among the test systems are SR leukemia; RPMI-8226 leukemia; OVCAR-8 ovarian; OVCAR-5 ovarian; OVCAR-4 ovarian; SK-OV-3 ovarian; IGROV1 ovarian; OVCAR-3 ovarian; HS 578T breast; NCI/ADR-RES ovarian; T-47D breast; BT-549 breast; MDA-MB-435 melanoma; SW-620 colon; MCF7 breast; HCT-116 colon; HCC-2998 colon; KM12 colon.
What all share (experiment): NCI-60 one-dose screen, 48 h (100 = growth as untreated, 0 = no growth, -100 = all killed)
Common to all, as to conditions: 10 µM

Regarding `NC1CCC(Nc2nc(NCc3ccc(-c4cccs4)nc3)c3ncn(C4CCCC4)c3n2)CC1` (centres undefined), the growth was -33.2% (active) in the assay with SR leukemia; -20.5% (active) in the assay with RPMI-8226 leukemia; 12.2% in the assay on OVCAR-8 ovarian; 22.6% in the assay with OVCAR-5 ovarian; 5.74% (active) with OVCAR-4 ovarian; 4.04% (active) with SK-OV-3 ovarian. Also, the growth in the assay with IGROV1 ovarian was 8.26% (active); in the assay with OVCAR-3 ovarian it was 2.56% (active); with HS 578T breast it was 6.97% (active); in the assay with NCI/ADR-RES ovarian it was 38.1%; in the assay on T-47D breast, -22.9% (active); in the assay on BT-549 breast, -27.4% (active). Further, the growth in the assay on MDA-MB-435 melanoma is -53.2% (active); in the assay on SW-620 colon, 6.7% (active); in the assay on MCF7 breast, -34% (active); in the assay with HCT-116 colon it was 0.721% (active); with HCC-2998 colon it was -43.1% (active); in the assay with KM12 colon it was 5.58% (active).

On to `COc1cccc(-c2nnc(COc3ccc(-c4nc5ccc(C)cc5[nH]4)cc3OC)o2)c1`, for which the growth in the assay on SR leukemia is -25.7% (active); in the assay on RPMI-8226 leukemia, -12.2% (active); in the assay with OVCAR-8 ovarian it was 46.9%; in the assay on OVCAR-5 ovarian, 103%; with OVCAR-4 ovarian, 54.4%; with SK-OV-3 ovarian, 101%. Also, the growth in the assay on IGROV1 ovarian is 85.1%; in the assay on OVCAR-3 ovarian, 77.4%; with HS 578T breast it was 31.1%; in the assay with NCI/ADR-RES ovarian, 76.8%; with T-47D breast it was 50.7%; in the assay with BT-549 breast, 92.7%. For the same compound, the growth was 41.6% with MDA-MB-435 melanoma; 64.5% in the assay with SW-620 colon; 18.5% in the assay with MCF7 breast; 29.4% with HCT-116 colon; 88.6% with HCC-2998 colon; 39.7% with KM12 colon.

Turning to `O=c1cc(CSc2nnc(-c3ccccc3)n2-c2ccc(F)cc2)c2ccc3ccccc3c2o1`, the growth in the assay on SR leukemia is 88.5%; in the assay on RPMI-8226 leukemia, 101%; in the assay on OVCAR-8 ovarian it was 93%; in the assay on OVCAR-5 ovarian, 94%; in the assay with OVCAR-4 ovarian, 99.2%; in the assay with SK-OV-3 ovarian, 99.7%. The growth in the assay on IGROV1 ovarian was 92.2%; in the assay on OVCAR-3 ovarian it was 97.5%; with HS 578T breast it was 103%; with NCI/ADR-RES ovarian it was 84.3%; in the assay with T-47D breast, 76.7%; with BT-549 breast it was 102%. The growth was 112% in the assay on MDA-MB-435 melanoma; 104% with SW-620 colon; 99.5% in the assay on MCF7 breast; 86.5% with HCT-116 colon; 86.9% in the assay on HCC-2998 colon; 95.8% in the assay with KM12 colon.

As for `Nc1ccc2c(c1)Cc1cc(N)c(Cl)cc1-2`, the growth is 88.8% in the assay with SR leukemia; 96.8% with RPMI-8226 leukemia; 97.9% in the assay on OVCAR-8 ovarian; 112% in the assay with OVCAR-5 ovarian; 84% with OVCAR-4 ovarian; 113% in the assay with SK-OV-3 ovarian. Further, the growth in the assay on IGROV1 ovarian was 98.2%; in the assay with OVCAR-3 ovarian it was 124%; with HS 578T breast it was 89.8%; with NCI/ADR-RES ovarian, 107%; in the assay with T-47D breast, 54.3%; in the assay with BT-549 breast, 90.3%. The growth in the assay on MDA-MB-435 melanoma was 94.3%; with SW-620 colon it was 108%; in the assay with MCF7 breast, 42.6%; in the assay with HCT-116 colon, 100%; in the assay on HCC-2998 colon, 103%; in the assay with KM12 colon it was 108%.

On to `COc1ccc2oc(=O)cc(C3c4ccc([nH]4)C(c4cc(=O)oc5ccc(OC)cc45)c4ccc([nH]4)C(c4cc(=O)oc5ccc(OC)cc45)c4ccc([nH]4)C(c4cc(=O)oc5ccc(OC)cc45)c4ccc3[nH]4)c2c1` (centres undefined), for which the growth in the assay with SR leukemia was -15.9% (active); in the assay with RPMI-8226 leukemia it was -6.88% (active); in the assay with OVCAR-8 ovarian, -10.9% (active); in the assay on OVCAR-5 ovarian it was 3.08% (active); in the assay with OVCAR-4 ovarian, 0.347% (active); with SK-OV-3 ovarian, 0.72% (active). Further, the growth was 19.7% with IGROV1 ovarian; -85.2% (active) in the assay with OVCAR-3 ovarian; 8.18% (active) in the assay with HS 578T breast; 5.87% (active) in the assay on NCI/ADR-RES ovarian; -28.7% (active) in the assay on T-47D breast; -73.8% (active) in the assay with BT-549 breast. The growth in the assay on MDA-MB-435 melanoma was 1.62% (active); in the assay on SW-620 colon it was -64.1% (active); in the assay with MCF7 breast, -29.7% (active); with HCT-116 colon, -70.4% (active); with HCC-2998 colon it was 30.5%; with KM12 colon, 1.11% (active).

Regarding `COc1ccc(Nc2nc(NCc3ccccc3)c3ccccc3n2)cc1`, the growth with SR leukemia was 45.2%; in the assay on RPMI-8226 leukemia it was 75.9%; in the assay with OVCAR-8 ovarian it was 6.75% (active); with OVCAR-5 ovarian, 78.7%; in the assay with OVCAR-4 ovarian, -37.2% (active); in the assay with SK-OV-3 ovarian it was 13.4%. The growth in the assay on IGROV1 ovarian was 42.5%; with OVCAR-3 ovarian it was 14.8%; in the assay on HS 578T breast it was -3.28% (active); in the assay with NCI/ADR-RES ovarian, 39.7%; with T-47D breast it was 45.6%; with BT-549 breast, 82.9%. The growth in the assay with MDA-MB-435 melanoma was 84.2%; with SW-620 colon, 68.2%; in the assay on MCF7 breast, 67.4%; in the assay with HCT-116 colon, 29.8%; in the assay on HCC-2998 colon it was 91.5%; in the assay on KM12 colon, 80.7%.

Regarding `Cc1nnc2c3nnc(-c4ccc(Cl)cc4)n3c3ccccc3n12`, the growth in the assay with SR leukemia was 77%; with RPMI-8226 leukemia, 95%; in the assay with OVCAR-8 ovarian, 98.1%; in the assay on OVCAR-5 ovarian, 100%; in the assay on OVCAR-4 ovarian, 115%; in the assay with SK-OV-3 ovarian, 92.5%. Moreover, the growth with IGROV1 ovarian is 91.8%; with OVCAR-3 ovarian, 104%; with HS 578T breast, 97.9%; with NCI/ADR-RES ovarian it was 107%; in the assay on T-47D breast it was 105%; in the assay with BT-549 breast it was 91.5%. The growth in the assay with MDA-MB-435 melanoma was 94.9%; in the assay with SW-620 colon it was 106%; with MCF7 breast, 101%; with HCT-116 colon it was 101%; in the assay with HCC-2998 colon, 102%; in the assay on KM12 colon it was 103%.

As for `CCCCC(=O)N(c1ccc(Nc2c3ccccc3nc3cc([N+](=O)[O-])ccc23)cc1)S(C)(=O)=O`, the growth with SR leukemia is 5.36% (active); in the assay with RPMI-8226 leukemia, 35%; with OVCAR-8 ovarian, 71.7%; with OVCAR-5 ovarian, 96.9%; with OVCAR-4 ovarian, 81%; with SK-OV-3 ovarian, 80%. In addition, the growth in the assay on IGROV1 ovarian was 48.7%; with OVCAR-3 ovarian, 88.3%; with HS 578T breast, 88.3%; in the assay with NCI/ADR-RES ovarian, 101%; with T-47D breast, 15.1%; in the assay on BT-549 breast it was 86.3%. In addition, the growth is 96.8% in the assay with MDA-MB-435 melanoma; 71.5% in the assay on SW-620 colon; 17.2% with MCF7 breast; 63.4% in the assay on HCT-116 colon; 86.1% with HCC-2998 colon; 38.4% in the assay on KM12 colon.
